Among the data in PubChem BioAssay are fold change, cell count and z-score values, retold here.

The nature of test [1]: sensitizers of A549 cells to miR-34 induction, primary screen, imaging, A549 dox-inducible miR-34, nuclei and caspase counts (AID 1347080;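 active = compounds whose cell count with miR-34 switched on is under 0.7 times the count with it off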). The settings on record: A549 miR-34 inducible, Hoechst nuclei count, 48 h.
The nature of test [2]: survival rescue of mitochondrial mutant cells in low glucose, primary screen, MELAS cybrids, Rieske KO mouse fibroblasts, CellTiter-Glo (AID 1508586).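 Note: z relative to plate mean and SD of compound and empty wells.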 On the technique in general: ATP-based viability assays read luminescence as a measure of living cells.
The mark [3] stands for this setting: stronger effect = lower value, cell number ratio, induced over uninduced.
[4] abbreviates: measured here: relative caspase fold change +Dox/-Dox.
[5] abbreviates: measured here: total cells with miR-34 induction, stronger effect = lower value.
Setting [6] is: measured here: total cells without miR-34 induction.
Setting [7] is: MELAS cybrid survival, CellTiter-Glo 48 h, stronger effect = higher value.
The mark [8] stands for this setting: Rieske KO mouse fibroblast survival, CellTiter-Glo 72 h.

“And” between values parts separate entries of the source, which are not always exact repeats. Equal values may be shown once. Some structures have more than one record in an assay (separate samples or runs), and their calls can disagree. The source made the active and inactive calls.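 Rule for the calls, unless noted: active = mean z-score across replicates of 1.96 or higher in either the MELAS or the Rieske mutant cell line; inactive = the rest.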
Note: test concentration not given here.

In the case of `CC(C)OC(=O)OCOP(=O)(COC(C)Cn1cnc2c(N)ncnc21)OCOC(=O)OC(C)C` (stereo unspecified), the figures for the fold change in test [1] (setting [3]) and in test [1] (setting [4]) were 0.941 (inactive) and 0.831, respectively. For the same compound, the cell count in test [1] (setting [5]) turned out to be 7870; in test [1] (setting [6]) it was 8370. Also, the z-score was -0.399 (inactive) in test [2] (setting [7]) and 0.463 in test [2] (setting [8]).

Consider `Cc1c(Cc2ccc3ccccc3n2)c2cc(F)ccc2n1CC(=O)O`, for which the fold change is 0.985 (inactive) in test [1] (setting [3]) and 0.424 in test [1] (setting [4]). Further, the cell count was determined as 6920 in test [1] (setting [5]) and 7030 in test [1] (setting [6]). Also, the z-score in test [2] (setting [7]) is 0.326 (inactive); in test [2] (setting [8]), -0.0715.

Regarding `CC1(C)S[C@@H]2C(NC(=O)C(N)c3ccccc3)C(=O)N2C1C(=O)O` (stereo partly specified), the results for the fold change in test [1] (setting [3]) and in test [1] (setting [4]) were 0.917 (inactive) and 0.571, respectively. In addition, the cell count in test [1] (setting [5]) worked out at 8070; in test [1] (setting [6]), 8800. In addition, the z-score in test [2] (setting [7]) is -0.241 (inactive); in test [2] (setting [8]), -0.225.

On to `Cc1cc(=O)oc2c(C=O)c(O)ccc12`, for which the fold change in test [1] (setting [3]) was 0.88 (inactive); in test [1] (setting [4]) it was 0.552. Also, the cell count stood at 8210 in test [1] (setting [5]) and 9320 in test [1] (setting [6]). In addition, the z-score is -0.241 (inactive) in test [2] (setting [7]) and 0.915 in test [2] (setting [8]).

With `CCOc1cc2ncc(C#N)c(Nc3ccc(F)c(Cl)c3)c2cc1NC(=O)C=CCN(C)C`, the fold change was 0.915 (inactive) in test [1] (setting [3]) and 1.02 in test [1] (setting [4]). Further, the cell count in test [1] (setting [5]) worked out at 681; in test [1] (setting [6]), 744. The figures for the z-score in test [2] (setting [7]) and in test [2] (setting [8]) were 1.18 (inactive) and 0.656, respectively.

For the compound `O=C(C=Cc1ccc2ccccc2n1)c1ccncc1`, the fold change in test [1] (setting [3]) was 0.681 (active); in test [1] (setting [4]), 0.506. The results for the cell count in test [1] (setting [5]) and in test [1] (setting [6]) were 2580 and 3790, respectively. The z-score in test [2] (setting [7]) is 0.232 (inactive); in test [2] (setting [8]) it was 1.5.

Take `CNC1CN(c2ccc3c(=O)c(C(=O)O)cn(-c4nccs4)c3n2)CC1OC` (stereo unspecified): the fold change in test [1] (setting [3]) is 1.31 (inactive); in test [1] (setting [4]), 0.345. The cell count in test [1] (setting [5]) turned out to be 1410; in test [1] (setting [6]), 1080. For the same compound, the z-score in test [2] (setting [7]) was 2.91 (active); in test [2] (setting [8]), -1.95.

For the compound `CC1(C)CCC(c2ccc(Cl)cc2)=C(CN2CCN(c3ccc(C(=O)NS(=O)(=O)c4ccc(NC(CCN5CCOCC5)CSc5ccccc5)c(S(=O)(=O)C(F)(F)F)c4)cc3)CC2)C1` (stereo unspecified), the fold change is 1.03 (inactive) in test [1] (setting [3]) and 0.848 in test [1] (setting [4]). Moreover, the cell count worked out at 4260 in test [1] (setting [5]) and 4140 in test [1] (setting [6]). The z-score in test [2] (setting [7]) was 0.179 (inactive); in test [2] (setting [8]), -2.71.

Turning to `CNC1C(O)C(NC)[C@H]2O[C@@]3(O)C(=O)CC(C)O[C@H]3O[C@@H]2C1O` (stereo partly specified), the fold change in test [1] (setting [3]) is 1.01 (inactive); in test [1] (setting [4]), 0.997. Further, the cell count in test [1] (setting [5]) came to 9590; in test [1] (setting [6]), 9460. The z-score in test [2] (setting [7]) is -0.277 (inactive); in test [2] (setting [8]), 0.762.

As for `Cc1ccc(-n2sc(=O)n(Cc3ccc(F)cc3)c2=O)cc1`, the values for the fold change in test [1] (setting [3]) and in test [1] (setting [4]) were 0.959 (inactive) and 0.337, respectively. Besides, the values for the cell count in test [1] (setting [5]) and in test [1] (setting [6]) were 8430 and 8790, respectively. Also, the figures for the z-score in test [2] (setting [7]) and in test [2] (setting [8]) were -0.268 (inactive) and -0.132, respectively.

As to `COc1cccc2c1C(=O)c1c(O)c3c(c(O)c1C2=O)C[C@@](O)(C(=O)CO)CC3O[C@H]1CC(N)C(O)C(C)O1` (stereo partly specified), the fold change in test [1] (setting [3]) is 0.879 (inactive) and 1.08 (inactive); in test [1] (setting [4]) it was 1.03 and 0.95. Besides, the cell count is 1470 and 1780 in test [1] (setting [5]); 1680 and 1650 in test [1] (setting [6]). For the same compound, the z-score in test [2] (setting [7]) is 5.38 (active) and -0.136 (inactive); in test [2] (setting [8]), 4.45 and -2.31.

For the compound `Cc1cn(C2CC(O)C(CO)O2)c(=O)[nH]c1=O` (stereo unspecified), the values for the fold change in test [1] (setting [3]) and in test [1] (setting [4]) were 0.853 (inactive) and 1.28, respectively. Besides, the cell count was determined as 7950 in test [1] (setting [5]) and 9310 in test [1] (setting [6]). Further, the z-score in test [2] (setting [7]) is -0.34 (inactive); in test [2] (setting [8]) it was 0.719.

For `COc1ccnc2[nH]cc(C(=O)C(=O)N3CCN(C(=O)c4ccccc4)CC3C)c12` (stereo unspecified), the values for the fold change in test [1] (setting [3]) and in test [1] (setting [4]) were 0.955 (inactive) and 0.698, respectively. The figures for the cell count in test [1] (setting [5]) and in test [1] (setting [6]) were 9920 and 10400, respectively. For the same compound, the z-score in test [2] (setting [7]) is -0.419 (inactive); in test [2] (setting [8]), 0.811.

As for `Nc1ncnc2c1ncn2C1OC(CO)C(O)C1O` (stereo unspecified), the fold change in test [1] (setting [3]) was 0.838 (inactive) and 0.824 (inactive); in test [1] (setting [4]) it was 0.867 and 1.17. Moreover, the cell count in test [1] (setting [5]) is 6490 and 8470; in test [1] (setting [6]), 7740 and 10300. In addition, the z-score in test [2] (setting [7]) was -0.00177 (inactive) and -0.197 (inactive); in test [2] (setting [8]) it was -2.04 and 0.972.

As to `Nc1nc(N)c2nc(-c3cccc(O)c3)cnc2n1`, the fold change in test [1] (setting [3]) is 0.989 (inactive); in test [1] (setting [4]) it was 0.893. The cell count in test [1] (setting [5]) is 6340; in test [1] (setting [6]), 6410. The z-score in test [2] (setting [7]) is 1.29 (inactive); in test [2] (setting [8]), -0.0279.

Regarding `CC1(C)O[C@@H]2C[C@H]3[C@@H]4CCC5=CC(=O)C=C[C@]5(C)[C@@H]4C(O)C[C@]3(C)[C@@]2(C(=O)CO)O1` (stereo partly specified), the fold change in test [1] (setting [3]) was 0.87 (inactive); in test [1] (setting [4]), 1.16. In addition, the cell count in test [1] (setting [5]) came out at 5200; in test [1] (setting [6]), 5970. In addition, the z-score was -0.511 (inactive) in test [2] (setting [7]) and -0.393 in test [2] (setting [8]).
